Source: PubChem BioAssay (National Center for Advancing Translational Sciences (NCATS))
Compounds with a hit are over-represented: about 19% of the library has one in this group of screens.
HT1080 IDH1KD tx: qHTS for induction of synthetic lethality in tumor cells producing 2HG: qHTS for the HT-1080-IDH1KD cell line | Potency, µM (highest dose often 46.1 µM), actives largely listed as cytotoxic | HT-1080 IDH1 knockdown viability, ATP luminescence, 48 h | 360,000 compounds, 2% hits
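In this qHTS, HT-1080 cells depleted of IDH1 are exposed for 48 h at 37 °C to compound titrations. Toxicity is scored from CellTiter-Glo luminescence, with DMSO as full viability and medium alone as none.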
TDP1 cell noCPT: qHTS for Inhibitors of human tyrosyl-DNA phosphodiesterase 1 (TDP1): qHTS in cells in absence of CPT; Potency, µM (highest dose often 46.2 µM), actives largely listed as inhibitors; 420,000 compounds, 15% hits; DT40 Tdp1-/- hTDP1 cells, no CPT, ATP luminescence, 48 h; also: nearly all actives have a fitted effect of over 55% in size
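No-CPT arm: Tdp1-/-;hTDP1 DT40 cells (400/well) plus compounds, incubated ≥48 hr at 37 °C. Readout CellTiter-Glo luminescence.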
KB-3-1 tox: qHTS assay for MDR1-selective chemotherapeutics: Primary screen using the parental adenocarcinoma cell KB-3-1. 400,000 compounds, 1.4% hits. AID 1347075, 2019. Potency, µM (highest dose often 46.1 µM), hits mostly cytotoxic. KB-3-1 viability, CellTiter-Glo ATP luminescence, 72 h; also: nearly all actives have a fitted effect of over 60% in size
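Viability of parental KB-3-1 cells, measured by CellTiter-Glo luminescence, followed a 72 h incubation at 37 °C with pinned compounds in phenol-red-free DMEM containing 10% FBS.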
KB-V1 MDR tox: qHTS assay for MDR1-selective chemotherapeutics: Primary screen using the drug-selected MDR subline cells KB-V1. KB-V1 MDR cells viability, CellTiter-Glo, 72 h. Potency, µM (highest dose often 46.1 µM), usual class: cytotoxic. 400,000 compounds, 3.4% hits. AID 1347076, 2019; also: nearly all actives have a fitted effect of over 60% in size
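Cytotoxicity via CellTiter-Glo luminescence after 72 h compound exposure at 37 degrees C. Cells: drug-selected KB-V1 line, DMEM phenol-red free plus 10% FBS. Compounds tested at multiple concentrations; normalized data fitted to concentration-effect curves.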
HT1080-NT tox: qHTS for induction of synthetic lethality in tumor cells producing 2HG: qHTS for the HT-1080-NT fibrosarcoma cell line; 360,000 compounds, 1.6% hits; HT-1080-NT fibrosarcoma viability, CellTiter-Glo ATP luminescence, 48 h; Potency, µM (titrated, usually from 46.1 µM), actives largely listed as cytotoxic; AID 686970, 2013;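 also: NT is the 2HG producing partner of a matched IDH1 knockdown line; nearly all actives have a fitted effect of over 55% in size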
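Toxicity toward the 2HG-producing NT line was scored as %Activity, normalised to DMSO and no-cell wells, from CellTiter-Glo luminescence after 48 hours' treatment.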
DT40 TDP1 CPT: qHTS for Inhibitors of human tyrosyl-DNA phosphodiesterase 1 (TDP1): qHTS in cells in presence of CPT | chicken DT40 Tdp1-/-;hTDP1 cells + 20 nM CPT, ATP luminescence, 48 h | Potency, µM (series often up to 46.2 µM), most hits filed as inhibitors | 420,000 compounds, 12% hits; also: nearly all actives have a fitted effect of over 55% in size
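Cell growth measured by CellTiter-Glo luminescence after a minimum 48 h, 37 C compound exposure with 20 nM CPT in Tdp1-knockout DT40 cells stably expressing hTDP1, seeded 400/well; qHTS titration format.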
Of the large screens only hits and unclear results are named; the others gave an inactive call. Calls follow the shape of the dose curve; as a rule, active = well fitted curve in the direction sought with a large enough effect; inconclusive = small, poorly fitted or top-dose-only effect, or another doubt; inactive = no such curve, though single readings can be large; an effect the other way counts as inactive or inconclusive.

CC(O)CN(CC(C)O)c1ccc2c(c1)Cc1cc([N+](=O)[O-])ccc1-2 (centres undefined)	HT1080 IDH1KD tx inconclusive, TDP1 cell noCPT 14.6µM, DT40 TDP1 CPT 18.4µM
CN(C)CCCN1C(=O)C2CCc3[nH]c4ccccc4c3C2C1=O (centres undefined)	none
C[C@@H]1COC(=O)[C@H](NC(=O)OCC2c3ccccc3-c3ccccc32)C/C=C\C[C@@H](CC(=O)N[C@H](CO)Cc2ccccc2)C(=O)N1	TDP1 cell noCPT 21µM, KB-V1 MDR tox inconclusive, DT40 TDP1 CPT 18µM
CSc1ccc(/C=C/C(=O)c2ccc(NC(C)=O)cc2)cc1	TDP1 cell noCPT 21µM, KB-3-1 tox inconclusive, DT40 TDP1 CPT 16µM
CC(C)(C)NC(=O)CSc1nc2ccccc2c(=O)[nH]1	none
Cc1ccc(Cl)cc1N1CCN(c2cccc[n+]2C)CC1	TDP1 cell noCPT 26µM, KB-3-1 tox inconclusive, KB-V1 MDR tox inconclusive, HT1080-NT tox inconclusive, DT40 TDP1 CPT inconclusive
CSc1ccc(/C=C(\C(=O)O)c2ccc(S(=O)(=O)N3CCCC3)s2)cc1	KB-V1 MDR tox inconclusive
CCOc1ccc(C(C)=O)cc1COC(=O)c1ccccc1C(=O)N(C)Cc1ccccc1	TDP1 cell noCPT 7.3µM, KB-V1 MDR tox inconclusive, DT40 TDP1 CPT 18µM
Cc1cccnc1NC1CCCCC1	none
COc1ccc(-c2c3c(=O)n(C)c(=O)n(C)c3c3n2-c2ccccc2NC3c2ccco2)cc1 (centres undefined)	TDP1 cell noCPT inconclusive, DT40 TDP1 CPT 14.6µM (no result: HT1080 IDH1KD tx, HT1080-NT tox)
Cc1ccc(NC(=O)COC(=O)CCc2ccc(S(=O)(=O)N3CCOCC3)cc2)cc1F	none
CCCS(=O)(=O)c1nc(S(=O)(=O)c2ccc(C)cc2)c(N2CCC(C(N)=O)CC2)s1	DT40 TDP1 CPT inconclusive
CCNC(=O)c1ccc(C23CC4CC(CC(C4)C2)C3)o1	TDP1 cell noCPT 15µM, DT40 TDP1 CPT inconclusive
Cc1ccc(N(CC(=O)Nc2ccc(-c3nc4ccc(C)cc4s3)cc2)S(C)(=O)=O)cc1	none
COc1cc(/C=C/c2cccc[n+]2C)ccc1OCC(=O)Nc1cccc(Cl)c1	TDP1 cell noCPT 18µM, KB-3-1 tox inconclusive, KB-V1 MDR tox inconclusive
CN1CCN(C(=O)CCN2C(=O)/C(=C\c3ccc(F)cc3)SC2=S)CC1	TDP1 cell noCPT 15µM, KB-3-1 tox inconclusive, DT40 TDP1 CPT 18µM
COC(=O)C(NC(=O)CCc1nnc2ccc(N3CCCCC3)nn12)C(C)C (centres undefined)	KB-V1 MDR tox inconclusive
CCO[C@H]1OC(C(=O)N2CCN(Cc3ccc4c(c3)OCO4)CC2)=C[C@@H](c2ccc(C(F)(F)F)cc2)[C@@H]1CCCO	HT1080 IDH1KD tx inconclusive, TDP1 cell noCPT 23µM, KB-V1 MDR tox inconclusive, DT40 TDP1 CPT 18µM
CC(=O)Nc1ccc(Nc2nc(Nc3ccc(Cl)cc3)nc(N3CCOCC3)n2)cc1	TDP1 cell noCPT 0.79µM, DT40 TDP1 CPT 1.3µM (no result: HT1080 IDH1KD tx, HT1080-NT tox)
C=CCNCCCCOc1ccc(Br)cc1C	TDP1 cell noCPT inconclusive, DT40 TDP1 CPT inconclusive
CCOc1ccc(CCNC(=O)Cn2ncn3c(cc4sc(C)cc43)c2=O)cc1OCC	TDP1 cell noCPT inconclusive (no result: HT1080 IDH1KD tx, KB-3-1 tox, KB-V1 MDR tox, HT1080-NT tox)
O=C(NC1CCCCCC1)C1CCN(S(=O)(=O)c2cccc3cccnc23)CC1	none
O=C(Nc1ccc2ccccc2c1)Nc1nnc(-c2ccccc2)s1	none (no result: HT1080 IDH1KD tx, TDP1 cell noCPT, HT1080-NT tox, DT40 TDP1 CPT)
O=C(NCCc1ccccc1)c1ccc(-c2ccc(F)cc2)o1	none
O=C(O)c1ccc2c(c1)N(Cc1ccccc1)C(=O)c1ccccc1S2=O (centres undefined)	KB-V1 MDR tox inconclusive, DT40 TDP1 CPT inconclusive
CCC1(C)COC(C)(CC(=O)NNC(=O)Nc2ccccc2)OC1 (centres undefined)	none
